High-throughput results deposited in PubChem by National Center for Advancing Translational Sciences (NCATS).
In the library only some 4.6% were active in any assay of this set; here they are far more common.
Vaccinia Venus = inhibitors of vaccinia virus (Venus reporter) | 330,000 tested, 0.46% active | Vaccinia virus Venus reporter expression, fluorescence | Potency, µM (highest dose often 36.5 µM), actives largely listed as inhibitors; calls by dose curve; tested in A549 cells; further: nearly all actives have a fitted effect of over 30% in size
Lassa entry inh = Lassa virus entry inhibition; Lassa virus pseudotype entry inhibition, cell reporter; Potency, µM (doses to about 37.9 µM), most hits filed as inhibitors; 300,000 tested, 1.2% active; AID 540256; calls by dose curve; tested in HEK293 cells; further: nearly all actives have a fitted effect of over 50% in size
HCV inh = HCV inhibition | Huh7.5.1 HCVcc-Cre infection, luciferase reporter, 44 h | Potency, µM (titrated, usually from 41.8 µM), hits mostly inhibitors | 340,000 tested, 3.4% active | AID 651820
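Infectious HCVcc-Cre (~0.5 moi) was added to cells just after compound, with cells seeded 4 h earlier at 1,000 per well. Luciferase activity after 44 h culture reported infection; substrate was incubated 15 min at room temperature before reading.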
VACV mCherry inh = vaccinia inhibition (mCherry reporter); Vaccinia virus mCherry reporter infection, fluorescence; Potency, µM (titrated, usually from 36.5 µM), actives largely listed as inhibitors; 310,000 tested, 0.63% active; calls by dose curve; tested in A549 cells; further: nearly all actives have a fitted effect of over 35% in size
MARV entry inh = inhibitors of Marburg virus binding or cell entry; Marburg virus pseudotyped entry inhibition, cell reporter; Potency, µM (doses to about 37.8 µM), usual class: inhibitors; 300,000 tested, 1.8% active; calls by dose curve; tested in HEK293 cells
HCV confirm = confirmation of hepatitis C virus inhibitors. shares compounds with HCV inh. HCVcc-Cre infectious virus cell assay, luciferase, inhibition. Potency, µM (series often up to 41.8 µM), actives largely listed as inhibitors. 640 tested, 78% active. AID 720575; further: nearly all actives have a fitted effect of over 80% in size
HCV cytotox = counter-screen for HCV inhibitors: host cell cytotoxicity. shares compounds with HCV inh. HCV host cell line cytotoxicity counterscreen. Potency, µM (series often up to 41.8 µM), hits mostly inhibitors. 640 tested, 22% active. AID 720576;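 further: 44 h compound exposure; nearly all actives have a fitted effect of over 55% in size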
Each line names hits and unclear results; the compound was inactive in the other large screens (follow-up assays come after a bar, where shown). Unless noted, the call rests on the fitted dose curve; in most records, active means well fitted curve in the direction sought with a large enough effect; inconclusive means small, poorly fitted or top-dose-only effect, or another doubt; inactive means no such curve, though single readings can be large; an effect the other way counts as inactive or inconclusive.

COc1cc2c(cc1NC(=O)COC(=O)CNS(=O)(=O)c1ccc(C)cc1)oc1ccccc12	HCV inh inconclusive | HCV confirm 7.9µM | HCV cytotox inactive
COc1ccc(C(=O)N(Cc2ccco2)Cc2cc3cc(C)ccc3[nH]c2=O)cc1OC	Lassa entry inh inconclusive, HCV inh inconclusive (no result: VACV mCherry inh)
CCOC(=O)C(CN1CCCC1)c1ccccc1 (configuration not stated)	none (no result: Lassa entry inh, MARV entry inh)
COC(=O)c1c(C(=O)OC)c2cccc3cc(-c4ccccc4)c4ccc1c4n32	HCV inh 1.8µM (no result: VACV mCherry inh) | HCV confirm 5.6µM | HCV cytotox inconclusive
CCn1c(-c2ccccc2F)nc2cc(NC(C)=O)cc(C(=O)N3CCCCC3c3nccn3C)c21 (configuration not stated)	none (no result: Lassa entry inh, HCV inh, MARV entry inh)
CCOc1ccc(C(c2c(O)cc(C)n(CCOC)c2=O)N2CCN(c3ccccc3)CC2)cc1 (configuration not stated)	none (no result: HCV inh, MARV entry inh)
Cn1c(-c2ccsc2)c(-c2cccs2)c2cc(-c3ccc4cc[nH]c4c3)ccc21	HCV inh 1.1µM, VACV mCherry inh inconclusive (no result: Lassa entry inh, MARV entry inh) | HCV confirm 11µM | HCV cytotox inactive
COc1ccc(-c2nc(SCc3ccccc3)n(S(C)(=O)=O)n2)cc1	HCV inh 2.8µM (no result: Vaccinia Venus, VACV mCherry inh) | HCV confirm inactive | HCV cytotox inactive
CC(=O)c1cccc(N/C=C\c2nnnn2-c2ccc(F)cc2)c1	none
CCC(=O)N1CCN(c2ccccc2NC(=O)c2ccc([N+](=O)[O-])o2)CC1	HCV inh inconclusive, VACV mCherry inh inconclusive, MARV entry inh inconclusive
COc1ccc(CNC(=O)Cn2c(-c3ccccc3)cc(C(C)=O)c2C)cc1OC	none (no result: Lassa entry inh, HCV inh)
COc1ccc(NC(=O)Nc2cccc(Cl)c2Cl)c(OC)n1	HCV inh 2.8µM, MARV entry inh inconclusive | HCV confirm inconclusive | HCV cytotox inactive
COc1ccc(-c2cn3cc(C)ccc3n2)cc1F	Lassa entry inh inconclusive, MARV entry inh inconclusive
COc1ccc(S(=O)(=O)N[C@@H](C)C(=O)OCC(=O)Nc2cc3oc4ccccc4c3cc2OC)cc1	HCV inh 6.3µM, MARV entry inh inconclusive | HCV confirm 22µM | HCV cytotox inactive
O=C(Nc1ccc(Cl)cc1Cl)[C@@H]1CC=C[C@@H]2CCN(Cc3ccccc3)C(=O)[C@@H]21	none (no result: Lassa entry inh, HCV inh, MARV entry inh)
Nc1nc(CCl)nc(N(c2ccccc2)c2ccccc2)n1	Lassa entry inh inconclusive, HCV inh 0.56µM, VACV mCherry inh inconclusive, MARV entry inh inconclusive | HCV confirm 1µM | HCV cytotox inactive
CSc1ccc(CN2CCN(Cc3ccc([N+](=O)[O-])cc3)CC2)cc1	Lassa entry inh inconclusive, HCV inh inconclusive, MARV entry inh inconclusive | HCV confirm 4µM | HCV cytotox 7µM
Cc1ccc(/C=C/C(=O)NC(=S)Nc2ccccc2C(=O)NC2CCCCC2)cc1	Lassa entry inh inconclusive, MARV entry inh inconclusive
CCn1nnc(NC(=O)c2ccc(-c3ccccc3[N+](=O)[O-])o2)n1	none
OC1CCN(c2c3c(nc4cc(-c5ccc(F)cc5)nn24)CCC3)CC1	HCV inh inconclusive | HCV confirm 5µM | HCV cytotox inactive
c1ccc(Nc2nc(NCc3ccco3)c3ccccc3n2)cc1	Vaccinia Venus inconclusive, Lassa entry inh 13µM, HCV inh 4µM, MARV entry inh inconclusive | HCV confirm 14µM | HCV cytotox 25µM
COC(=O)C1=C(c2ccc(-c3ccccc3)c(F)c2)C[C@@H]2CC[C@H]1N2C(=O)N1CCOCC1	HCV inh 3.5µM (no result: Lassa entry inh, MARV entry inh) | HCV confirm 7.9µM | HCV cytotox 7µM
O=C(CCn1ccc2cc(S(=O)(=O)N3CCCC3)ccc21)NCc1ccccc1Br	Lassa entry inh inconclusive (no result: HCV inh, MARV entry inh)
CCc1cc(/C=C/c2ccnc3ccccc23)ccc1N(C)C	VACV mCherry inh inconclusive (no result: Lassa entry inh, HCV inh, MARV entry inh)
c1ccc2c(c1)CCN(c1ncnc3c1[nH]c1ccccc13)C2	Lassa entry inh inconclusive, HCV inh 2.5µM, MARV entry inh inconclusive (no result: Vaccinia Venus, VACV mCherry inh) | HCV confirm 2.8µM | HCV cytotox 6.3µM
Cc1nc2ccccc2n1Cc1ccc(Br)cc1	HCV inh 2.5µM, MARV entry inh inconclusive | HCV confirm 2µM | HCV cytotox 2µM
Cc1ccc(-c2csc(NC(=O)c3cccc([N+](=O)[O-])c3)n2)cc1	Lassa entry inh inconclusive
Cn1c(=O)n(C)c2cc([N+](=O)[O-])c(N3CCN(C(=O)c4ccccc4Cl)CC3)cc21	Lassa entry inh inconclusive, HCV inh inconclusive, MARV entry inh inconclusive
CC(C)CN(C(=O)CCCOc1ccc(Cl)cc1Cl)c1c(N)n(Cc2ccccc2)c(=O)[nH]c1=O	Lassa entry inh inconclusive, HCV inh inconclusive, MARV entry inh inconclusive | HCV confirm 11µM | HCV cytotox inactive
COc1cc2c(cc1NC(=O)COC(=O)[C@@H](NS(=O)(=O)c1cccc(Cl)c1)C(C)C)oc1ccccc12	Vaccinia Venus inconclusive, HCV inh inconclusive, MARV entry inh inconclusive | HCV confirm 13µM | HCV cytotox inactive
COc1ccc(/C=N/n2c(SC)nnc(C(C)(C)C)c2=O)cc1	Lassa entry inh inconclusive (no result: VACV mCherry inh)
CC(C)(C)C1CCc2c(sc3ncn(N)c(=N)c23)C1 (configuration not stated)	HCV inh inconclusive (no result: Vaccinia Venus, Lassa entry inh, VACV mCherry inh, MARV entry inh) | HCV confirm 6.3µM | HCV cytotox inconclusive
CCc1ccc(OCC2c3cc(OC)c(OC)cc3CCN2C(=O)c2ccc(S(=O)(=O)N3CCCC3)cc2)cc1 (configuration not stated)	Lassa entry inh inconclusive (no result: HCV inh, MARV entry inh)
O=C(c1cccc([N+](=O)[O-])c1)N1CCc2ccccc21	none (no result: Vaccinia Venus, Lassa entry inh, VACV mCherry inh, MARV entry inh)
COc1cccc(C(=O)Oc2c(CN3CCOCC3)cc(Cl)c3cccnc23)c1	Lassa entry inh inconclusive, HCV inh 4.5µM, MARV entry inh 8.2µM (no result: Vaccinia Venus, VACV mCherry inh) | HCV confirm inconclusive | HCV cytotox inconclusive
Cc1cc2[nH]c3c(c[n+](C)c4ccccc34)c2cc1C	HCV inh 5µM (no result: Vaccinia Venus, Lassa entry inh, VACV mCherry inh, MARV entry inh) | HCV confirm 16µM | HCV cytotox inconclusive
Cc1nn(Cc2ccc(F)cc2)c2sc(C(=O)Nc3nccs3)cc12	HCV inh inconclusive
COc1ccc(CNc2nc3c(-c4cccc(C)c4)nnn3c3ccccc23)cc1	VACV mCherry inh inconclusive (no result: HCV inh)
COC(=O)C1=C(c2ccc3ccccc3c2)C[C@@H]2CC[C@H]1N2C(=O)N1CCCCC1	Vaccinia Venus inconclusive, HCV inh 7.9µM (no result: Lassa entry inh, MARV entry inh) | HCV confirm 11µM | HCV cytotox 11µM
Cc1ccc2c(c1)-c1cc(C)ccc1C2=O	HCV inh inconclusive | HCV confirm 22µM | HCV cytotox inactive
CCOc1ccc(CCNC(=O)c2ccc(-n3c(C)cc4c3CCC(C)C4)cc2)cc1OCC (configuration not stated)	Lassa entry inh inconclusive (no result: HCV inh, MARV entry inh)
Oc1ccccc1N=Nc1nc(-c2ccccc2)c(-c2ccccc2)[nH]1	Vaccinia Venus inconclusive, Lassa entry inh 1.4µM, HCV inh 3.5µM, VACV mCherry inh inconclusive, MARV entry inh 1µM | HCV confirm 7.9µM | HCV cytotox inactive
O=[N+]([O-])c1ccc(S(=O)(=O)CC(CN2CCCCC2)N2CCCCC2)cc1 (configuration not stated)	Lassa entry inh 5.2µM, HCV inh 4.5µM, MARV entry inh 4.6µM (no result: Vaccinia Venus, VACV mCherry inh) | HCV confirm 11µM | HCV cytotox 20µM
